Results taken from PubChem BioAssay AID1159580 (chemical genetic matrix, 2015).
Out of some 5,500 compounds screened, about 2,000 (36%) were called active. Not shown: some 18% with an inconclusive outcome. Cut-off read from the data, not from the text of the source: active = normalized growth mostly below about 0.91 (no sharp cut-off); inconclusive = no clear call, values can overlap the other calls; inactive = mostly above about 0.92. The list shows a part of the results.

Assay: chemical genetic growth profiling, strain panel (AID 1159580);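 note: tested at 20 µM; growth read once vehicle control cultures reached saturation at 30 °C; 1 = growth at the plate median or of vehicle wells; lower values mean less growth of the strain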
Conditions: S. cerevisiae deletion strains, growth OD

Measured: normalized growth

COc1ccc(-c2cc(=O)c3c(O)cc(O)c(-c4cc(-c5cc(=O)c6c(O)cc(O)cc6o5)ccc4OC)c3o2)cc1
inactive: locus YAL021C, strain ccr4, hits give low values 1 | locus YAL026C, strain drs2, hits give low values 1.01 | locus YAL030W, strain snc1, hits give low values 0.997 | locus YBL061C, strain skt5, hits give low values 1.01 | locus YBR009C, strain hhf1, hits give low values 1.01 | locus YBR021W, strain FUR4, hits give low values 1.03 | locus YBR023C, strain chs3, hits give low values 1 | locus YBR171W, strain sec66, hits give low values 1.02 | locus YBR229C, strain ROT2, hits give low values 0.998 | locus YBR231C, strain swc5, hits give low values 1.01 | locus YBR279W, strain paf1, hits give low values 1.01 | locus YCL011C, strain gbp2, hits give low values 1 | locus YCL016C, strain dcc1, hits give low values 1 | locus YCL029C, strain bik1, hits give low values 1.01 | locus YCL061C, strain MRC1, hits give low values 1.01 | locus YCL069W, strain vba3, hits give low values 1.01 | locus YCR088W, strain abp1, hits give low values 1.02 | locus YDL005C, strain med2, hits give low values 1.01 | locus YDL035C, strain GPR1, hits give low values 1.03 | locus YDL040C, strain nat1, hits give low values 1.01 | locus YDL074C, strain BRE1, hits give low values 1.05 | locus YDL101C, strain DUN1, hits give low values 1.01 | locus YDL185W, strain tfp1, hits give low values 0.997 | locus YDL192W, strain arf1, hits give low values 1 | locus YDR001C, strain nth1, hits give low values 1.02 | locus YDR069C, strain doa4, hits give low values 0.95 | locus YDR101C, strain arx1, hits give low values 1.02 | locus YDR137W, strain rgp1, hits give low values 0.997 | locus YDR159W, strain sac3, hits give low values 1.03 | locus YDR162C, strain NBP2, hits give low values 0.993 | locus YDR195W, strain ref2 0.993 | locus YDR297W, strain sur2, hits give low values 0.998 | locus YDR318W, strain mcm21, hits give low values 1 | locus YDR334W, strain swr1, hits give low values 0.992 | locus YDR335W, strain msn5, hits give low values 1.01 | locus YDR388W, hits give low values 1 | locus YDR392W, strain spt3, hits give low values 0.998 | locus YDR502C, strain sam2, hits give low values 1.02 | locus YEL003W, strain gim4, hits give low values 1 | locus YEL037C, strain rad23, hits give low values 1.02 | locus YEL061C, strain CIN8 (second series), hits give low values 1.01 | locus YEL061C, strain CIN8, hits give low values 1.01 | locus YER015W, strain faa2, hits give low values 1.01 | locus YER016W, strain bim1, hits give low values 1.01 | locus YER110C, hits give low values 1.02 | locus YER111C, strain swi4, hits give low values 1.03 | locus YER155C, strain BEM2 (second series), hits give low values 0.995 | locus YER155C, strain BEM2, hits give low values 1.01 | locus YER167W, strain BCK2, hits give low values 1.02 | locus YFR010W, strain ubp6, hits give low values 0.965 | locus YGL078C, strain dbp3, hits give low values 1.01 | locus YGL167C, strain pmr1, hits give low values 1.01 | locus YGL173C, strain kem1, hits give low values 1 | locus YGL227W, strain vid30, hits give low values 1.02 | locus YGL240W, strain doc1, hits give low values 1.02 | locus YGL248W, strain PDE1, hits give low values 0.986 | locus YGL253W, strain hxk2, hits give low values 1.01 | locus YGR078C, strain PAC10, hits give low values 1.03 | locus YGR135W, strain pre9, hits give low values 0.997 | locus YGR252W, strain gcn5, hits give low values 0.995 | locus YHR013C, strain ard1, hits give low values 0.993 | locus YHR027C, strain rpn1, hits give low values 1.01 | locus YHR030C, strain SLT2, hits give low values 1.02 | locus YHR079C, strain IRE1 (second series), hits give low values 1.01 | locus YHR094C, strain hxt1, hits give low values 1.01 | locus YHR129C, strain ARP1, hits give low values 1.01 | locus YHR142W, strain chs7, hits give low values 0.998 | locus YHR200W, strain rpn10, hits give low values 1.01 | locus YIL066C, strain RNR3, hits give low values 0.993 | locus YIL073C, strain SPO22, hits give low values 1.03 | locus YIL125W, strain kgd1, hits give low values 1.01 | locus YIR030C, strain dcg1, hits give low values 1.01 | locus YJL092W, strain hpr5, hits give low values 1.02 | locus YJL095W, strain BCK1 (second series), hits give low values 1.01 | locus YJL095W, strain BCK1, hits give low values 1.08 | locus YJL115W, strain asf1, hits give low values 1.01 | locus YJL129C, strain trk1, hits give low values 1.04 | locus YJL134W, strain LCB3, hits give low values 1.02 | locus YJL154C, strain vps35, hits give low values 1.01 | locus YJL164C, strain tpk1, hits give low values 0.987 | locus YJL166W, strain qcr8, hits give low values 0.997 | locus YJL168C, strain set2, hits give low values 1.01 | locus YJL187C, strain SWE1 (second series), hits give low values 0.993 | locus YJL187C, strain SWE1, hits give low values 0.99 | locus YJR043C, strain POL32, hits give low values 1.01 | locus YJR075W, strain HOC1, hits give low values 1.04 | locus YKL009W, strain mrt4, hits give low values 1.03 | locus YKL068W, hits give low values 1.01 | locus YKL085W, strain MDH1 (second series), hits give low values 1.06 | locus YKL085W, strain MDH1, hits give low values 1.06 | locus YKL160W, strain elf1, hits give low values 0.998 | locus YKR001C, strain vps1, hits give low values 1.01 | locus YKR026C, strain gcn3, hits give low values 0.998 | locus YKR091W, strain srl3, hits give low values 1.01 | locus YLL001W, strain dnm1, hits give low values 1.02 | locus YLL026W, hits give low values 1.02 | locus YLL041C, strain sdh2, hits give low values 0.995 | locus YLR027C, strain aat2, hits give low values 1 | locus YLR039C, strain RIC1, hits give low values 1.16 | locus YLR058C, strain SHM2, hits give low values 1 | locus YLR102C, strain apc9, hits give low values 1.01 | locus YLR221C, strain rsa3, hits give low values 0.999 | locus YLR258W, strain gsy2, hits give low values 1.01 | locus YLR262C, strain YPT6 (second series), hits give low values 1.02 | locus YLR262C, strain YPT6, hits give low values 1.24 | locus YLR268W, strain sec22, hits give low values 0.985 | locus YLR320W, strain mms22, hits give low values 1.01 | locus YLR330W, strain CHS5, hits give low values 1.03 | locus YLR342W, strain FKS1 (second series), hits give low values 1.02 | locus YLR342W, strain FKS1, hits give low values 0.978 | locus YLR357W, strain rsc2, hits give low values 0.973 | locus YLR370C, strain arc18, hits give low values 0.997 | locus YLR371W, strain rom2, hits give low values 1 | locus YLR384C, strain iki3, hits give low values 1.02 | locus YLR418C, strain cdc73, hits give low values 1.04 | locus YML016C, strain PPZ1, hits give low values 0.999 | locus YML032C, strain rad52, hits give low values 1.01 | locus YML120C, strain ndi1, hits give low values 1.03 | locus YML124C, strain tub3, hits give low values 1.01 | locus YMR058W, strain fet3, hits give low values 0.99 | locus YMR078C, strain ctf18, hits give low values 1.02 | locus YMR125W, strain sto1, hits give low values 1.02 | locus YMR129W, hits give low values 1.01 | locus YMR205C, strain PFK2, hits give low values 1.02 | locus YMR223W, strain ubp8, hits give low values 1.01 | locus YMR231W, strain pep5, hits give low values 1 | locus YMR263W, strain SAP30, hits give low values 1.03 | locus YMR307W, strain GAS1, hits give low values 1.13 | locus YNL067W, strain RPL9B, hits give low values 1.02 | locus YNL071W, strain lat1, hits give low values 1.01 | locus YNL128W, strain TEP1, hits give low values 1.03 | locus YNL153C, strain GIM3, hits give low values 0.98 | locus YNL209W, strain ssb2, hits give low values 1.01 | locus YNL233W, strain BNI4, hits give low values 1.04 | locus YNL248C, strain rpa49, hits give low values 1 | locus YNL250W, strain rad50, hits give low values 1.01 | locus YNL271C, strain bni1, hits give low values 1.01 | locus YNL298W, strain CLA4, hits give low values 1.01 | locus YNL307C, strain MCK1, hits give low values 1.02 | locus YNL322C, strain KRE1 (second series), hits give low values 1.02 | locus YNL322C, strain KRE1, hits give low values 1.01 | locus YNR049C, strain mso1, hits give low values 1.01 | locus YNR052C, strain pop2, hits give low values 1.01 | locus YOL006C, strain TOP1, hits give low values 1.16 | locus YOL012C, strain htz1 0.762 | locus YOL147C, strain pex11, hits give low values 1.02 | locus YOR001W, strain rrp6, hits give low values 0.993 | locus YOR061W, strain CKA2, hits give low values 1 | locus YOR069W, strain VPS5, hits give low values 1.01 | locus YOR070C, strain gyp1, hits give low values 1 | locus YOR080W, strain dia2, hits give low values 1.02 | locus YOR083W, strain WHI5, hits give low values 1 | locus YOR106W, strain vam3, hits give low values 0.973 | locus YOR136W, strain idh2, hits give low values 1.02 | locus YOR144C, strain elg1, hits give low values 1.01 | locus YOR184W, strain ser1, hits give low values 1.02 | locus YOR265W, strain rbl2, hits give low values 1 | locus YOR270C, strain vph1, hits give low values 0.998 | locus YOR290C, strain snf2, hits give low values 0.981 | locus YOR316C, strain cot1, hits give low values 1.01 | locus YPL051W, strain arl3, hits give low values 0.968 | locus YPL078C, strain atp4, hits give low values 1.01 | locus YPL106C, strain sse1, hits give low values 0.983 | locus YPL240C, strain hsp82, hits give low values 1 | locus YPR119W, strain clb2, hits give low values 1.01 | locus YPR141C, strain kar3, hits give low values 1.01 | locus YPR163C, strain tif3, hits give low values 1.02 | locus YPR167C, strain met16, hits give low values 1.01 | strain wtn01, hits give low values 0.998
